The term inhibition denotes how much of the control response was suppressed.

Out of some 1,400 compounds screened, about 860 (61%) were called active.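 Rule for the calls: active = inhibition reaching a set limit, 80% of the first screen's cutoff, at 20 µM in any replicate; inactive = the rest.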 So high a share suggests a set chosen from earlier hits. The full list was thinned out, with actives kept by preference.

DNA dC->dU-editing enzyme APOBEC-3A (Homo sapiens), sequence (P31941 whole entry, looked up): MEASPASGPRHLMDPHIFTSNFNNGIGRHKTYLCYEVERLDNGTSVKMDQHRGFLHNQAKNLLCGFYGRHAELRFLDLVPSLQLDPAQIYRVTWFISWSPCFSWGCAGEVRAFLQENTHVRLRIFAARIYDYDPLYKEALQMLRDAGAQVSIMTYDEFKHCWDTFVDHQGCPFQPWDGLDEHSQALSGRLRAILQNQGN

This test concerns the target DNA dC->dU-editing enzyme APOBEC-3A (Homo sapiens) (UniProt P31941). Description: A3A ssDNA deamination blockers, replicate testing – biochemical, single concentration, fluorescence readout, selectivity assay for APOBEC3G inhibitor project, confirmation (AID 493151).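 Note: plate controls were DMSO wells with A3A for no effect and wells lacking A3A enzyme for full effect.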 As to conditions: recombinant A3A, ssDNA deaminase UDG fluorescence assay; at 20 µM; active compounds read high.
As to `CCN(CC)CCOC(=O)c1cc2cc(COC)ccc2o1`, the inhibition was 80.1% (active).
With `O=C(O)CCn1cc(C=C2C(=O)NC(=S)NC2=O)c(-c2cccc(Br)c2)n1` the figure was 52.3% (active).
